Data from PubChem BioAssay (NCI).
About 83,000 compounds went through this panel and 20% of them were active in at least one assay; those are over-represented in the sample as a whole.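 Percent growth is the endpoint: 0 to 100 indicates growth inhibition (40 means 60% inhibition), 0 means no net growth, and negative values indicate cell death.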 A number with no mark means an inactive call. Activity calls are given as the source filed them. How the source made its calls: active means growth percent below 10; inactive means the rest.

What was measured:
Test in all cases: NCI-60 one-dose screen, 48 h (100 = growth as untreated, 0 = no growth, -100 = all killed)
Conditions in all cases: 10 µM unless noted
DU-145 prostate = system: DU-145 prostate
K-562 leukemia = system: K-562 leukemia
RXF 393 renal = system: RXF 393 renal
SF-268 CNS = system: SF-268 CNS
SF-295 CNS = system: SF-295 CNS
SF-539 CNS = system: SF-539 CNS
UACC-257 melanoma = system: UACC-257 melanoma
M14 melanoma = system: M14 melanoma
HCT-15 colon = system: HCT-15 colon
HT29 colon = system: HT29 colon
SNB-75 CNS = system: SNB-75 CNS
U251 CNS = system: U251 CNS
PC-3 prostate = system: PC-3 prostate
SK-MEL-28 melanoma = system: SK-MEL-28 melanoma
MDA-MB-231 breast = system: MDA-MB-231 breast
SNB-19 CNS = system: SNB-19 CNS
SK-MEL-5 melanoma = system: SK-MEL-5 melanoma
UACC-62 melanoma = system: UACC-62 melanoma
LOX IMVI melanoma = system: LOX IMVI melanoma
MALME-3M melanoma = system: MALME-3M melanoma

Compound | growth (DU-145 prostate) [%] | growth (K-562 leukemia) | growth (RXF 393 renal) | growth (SF-268 CNS) [%] | growth (SF-295 CNS) [%] | growth (SF-539 CNS) [%] | growth (UACC-257 melanoma) | growth (M14 melanoma) | growth (HCT-15 colon) | growth (HT29 colon) | growth (SNB-75 CNS) [%] | growth (U251 CNS) [%] | growth (PC-3 prostate) [%] | growth (SK-MEL-28 melanoma) [%] | growth (MDA-MB-231 breast) [%] | growth (SNB-19 CNS) [%] | growth (SK-MEL-5 melanoma) [%] | growth (UACC-62 melanoma) [%] | growth (LOX IMVI melanoma) [%] | growth (MALME-3M melanoma) [%]
Clc1ccc2c(N3CCN(c4ccnc(NC5CCCCC5)n4)CC3)ccnc2c1 | 62.4 | 7.08% (active) | 57.6% | 71.6 | 39.3 | 53.5 | 0.862% (active) | -43.7% (active) | 2.81% (active) | 3.22% (active) | 65.6 | 40.4 | 36.7 | 36.8 | – | – | – | – | – | –
C=C(C)COC(=O)c1ccccc1C(=O)OCC1(C)CO1 (stereo not drawn) | 104 | 110% | 117% | 93.6 | 91.9 | 101 | 101% | 96.5% | 107% | – | 92.9 | 102 | 104 | 117 | 103 | 101 | 105 | 92.8 | 84.5 | –
CCCCNNC(=O)c1ccc(Br)cc1 | 50.9 | 29.9% | 69.5% | 56.4 | 38.4 | 61.4 | 16.3% | 42% | – | 36.9% | 61.1 | 61.9 | 61.4 | 53.2 | 76.1 | 76.6 | – | 40.9 | 62.1 | –
CC(=O)Nc1ccc(S(=O)(=O)N/N=C\c2ccc(Cl)c(Cl)c2)cc1 | 110 | 116% | 123% | 100 | 108 | 111 | 103% | 102% | 118% | – | 81.7 | 95.5 | 83.6 | 115 | 110 | 103 | 104 | 99.2 | 98.7 | –
COc1cc(-c2nc(Nc3nc4ccccc4[nH]3)nc(N)c2C#N)cc(OC)c1OC | 61.8 | – | -1.43% (active) | 71.2 | 18.1 | 58.9 | 69.5% | 53% | 59.1% | 32% | 29.2 | 56.8 | 44.7 | 72 | 53 | 69.2 | – | 44.5 | 69.5 | 65
COC(=O)c1cc(-c2ccc(C)cc2)n(C(=O)CSc2nc3sc(C(N)=O)c(C)c3c(=O)n2Cc2ccccc2)n1 | 102 | 101% | 106% | 108 | 109 | 104 | 106% | 102% | 98.1% | 115% | 83.3 | 102 | 86.1 | 112 | – | – | – | – | – | –
CC(=O)c1cc(C)c(OC(=O)c2ccccc2)c(C)c1 | 102 | 85.7% | 98.9% | 107 | 107 | 100 | – | 105% | 92.2% | – | 82.6 | – | 89.9 | 117 | 94.6 | 103 | 88.9 | 90.7 | 90.2 | –
Cc1cc(C)c(S(=O)O)c(C)c1 | 120 | – | 101% | 114 | 93.4 | 104 | 121% | 116% | 111% | 100% | 86.6 | 105 | 94.6 | 113 | 102 | 102 | 105 | 102 | 93.9 | 122
COC(=O)c1ccc(C(=O)Nc2ccccc2N)cc1 | 80.2 | 73.3% | 86.8% | 65.4 | – | 64.9 | 75.7% | 83.3% | 83.9% | 86.9% | 78.4 | 72.1 | 65.3 | 94.6 | 67.3 | 85.6 | – | 61.2 | 97.7 | –
FCOC(C(F)(F)F)C(F)(F)F | 113 | – | 115% | 115 | 106 | 98.8 | 90.4% | 99.9% | 103% | 107% | 109 | 94.1 | 106 | 126 | 120 | 108 | 103 | 104 | 101 | 92.2
CON=C1C[C@]2(C[C@@H]3C[C@@H](C/C=C(\C)C[C@@H](C)/C=C/C=C4\CO[C@@H]5[C@H](O)C(C)=C[C@@H](C(=O)O3)[C@]45O)O2)O[C@H](/C(C)=C/C(C)C)[C@H]1C | 39.6 | – | 47.2% | 58.3 | 33 | 85.1 | 81.3% | 57.4% | 48.4% | 32.4% | 140 | 39.5 | 13.5 | 85.8 | 54 | 63.3 | 65.1 | 70.6 | 55.3 | 65.9
OB(O)c1ccccc1 | 111 | – | 123% | 106 | 97.7 | 106 | 99.4% | 108% | 102% | 101% | 101 | 101 | 101 | 117 | 114 | 114 | 113 | 109 | 101 | 102
